Test results reported in PubChem BioAssay AID2685 (National Center for Advancing Translational Sciences (NCATS), 2010).
Hit rate of the full screen: of about 320,000 compounds, about 2,100 (0.66%) were called active. About 53% were inconclusive and are not listed. Calls come from the whole dose curve; as a rule, active = well fitted inhibition curve with a large enough effect in the signal ratio, with a control signal flat (not every such curve was filed as active); inconclusive = small, poorly fitted or top-dose-only effect, or effect the other way, or a change in a side signal; inactive = flat fitted curve, though single readings scatter; the % refers to the signal ratio. For the sample, actives were picked, then their nearest neighbours and some compounds at random.

experiment: qHTS Assay for Lipid Storage Modulators in Drosophila S3 Cells; conditions: BODIPY lipid droplet fluorescence, 18-24 h, cells fed with added oleic acid; cell number change: measured here: cell count max response; series mostly up to 46.1 µM; lipid storage change, negative = inhibition: at the top concentration;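 for cell number change: cells counted by Cell Tracker Red CMTPX staining in the red channel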; for lipid storage change, negative = inhibition: % is set by controls: 0 for no effect and ±100 for the full control effect
Procedure, shortened: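 Laser-scanning cytometry quantifies lipid droplet accumulation (500–530 nm total intensity; droplet/cell object ratio) in oleic acid-fed (400 uM added) Drosophila S3 cells treated with a concentration series. 20 uM Triacsin C defined 100% inhibition.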
Potency is the fitted concentration of half-maximal effect.

Compound | lipid storage change, negative = inhibition | cell number change [%] | Potency | outcome
Cc1ccc(CSCC(=O)N(C)CC(=O)Nc2ccc(C)cc2)cc1 | 0.736% (inactive) | 15.6 | – | –
CCc1ccc(N(CC(=O)NC(C)C)C(=O)CCC(=O)Nc2ccccn2)cc1 | 13.9% (inactive) | -21 | – | –
CCc1cc(C(=O)N2CCN(S(=O)(=O)c3cc(C)ccc3C)CC2)sc1C | – | -8.23 | 20.6 µM (active) | –
Cc1c(N=C/C=C/c2ccccc2)cnn1C | -0.162% (inactive) | 0.211 | – | –
Cc1ccc(S(=O)(=O)N2CCC(C(=O)NNS(=O)(=O)c3ccc(Cl)cc3)CC2)cc1 | -27.5% (inactive) | 4.8 | – | –
CC(=O)/C(=N/Nc1ccc(Br)cc1)Sc1cccc2cccnc12 | -13% (inactive) | -2.71 | – | –
Cc1ccc2c(CC(=O)NCc3cccs3)coc2c1 | 26.1% (inactive) | 20.1 | – | –
N/C(=N/O)c1nc(N2CCCC2)nc(N2CCCC2)n1 | 11.2% (inactive) | 6.44 | – | –
CN(CC(=O)Nc1cccc(F)c1)C(=O)c1cccc2ccccc12 | – | -19.1 | 5.8 µM (active) | –
COc1ccc(C2C(C(=O)c3ccco3)=C(O)C(=O)N2CC2CCCO2)c(OC)c1 (configuration not stated) | -8.33% (inactive) | -0.87 | – | –
O=C(Nc1cccc(-n2cnnn2)c1)c1cccc(Cl)c1 | – | -16 | 14.6 µM (active) | –
CCOc1ccc(CCNC(=O)c2cccc(-n3cnnn3)c2)cc1OCC | – | -24.8 | 0.0731 µM (active) | –
CCc1nc2ccccc2n1CCC(=O)O | -5.95% (inactive) | -14.7 | – | –
CCCCOc1ccc(C(O)(CCN2CCOCC2)c2ccccc2)cc1 (configuration not stated) | -10.2% (inactive) | -14.2 | – | –
O=C(Nc1sc2c(c1C(=O)O)CCCCC2)c1ccccc1F | -22.6% (inactive) | -1.56 | – | –
CCCCCNC(=O)c1cccnc1SCC(=O)Nc1ccccc1OC | 6.16% (inactive) | -0.809 | – | –
O=C(/C=C/c1cccc([N+](=O)[O-])c1)c1ccc2c(c1)OCCO2 | – | -6.34 | 18.4 µM (active) | –
O=C1N=C2N(CCN3CCCCC3)c3ccccc3N2/C1=C\c1ccc([N+](=O)[O-])o1 | – | 2.09 | – | inactive
COCCn1nnnc1C(c1ccccn1)N1CCN(c2cccc(C)c2C)CC1 (configuration not stated) | 3.18% (inactive) | 1.34 | – | –
CCCn1c(=O)[nH]c(=O)c2c1nc(-c1ccccc1OC(F)F)n2CCOC | 14.4% (inactive) | 1.56 | – | –
Cc1cc(O)c(C(C)C)cc1NS(=O)(=O)c1ccccc1 | – | -16.1 | – | inactive
O=C(O)Cc1sc(Nc2cccc3ccccc23)nc1-c1ccccc1 | – | 25.4 | 0.092 µM (active) | –
Cc1ccc(NC(=O)OCc2cc(-c3ccccc3)on2)cc1 | 23.7% (inactive) | 4.96 | – | –
CCOC(=O)c1cc2c(=O)n3cccc(C)c3nc2n(CCCOC)c1=NC(=O)c1cccnc1 | -13.8% (inactive) | -8.27 | – | –
COc1ccc(C(=O)OCc2ccc(C)cc2)cc1S(=O)(=O)N1CCOCC1 | 15.6% (inactive) | 0.435 | – | –
COc1ccc(C2/C(=C(/O)c3ccc(C)cc3)C(=O)C(=O)N2c2ccccn2)cc1OC (configuration not stated) | -1.13% (inactive) | -0.743 | – | –

Compound | lipid storage change, negative = inhibition | cell number change [%] | Potency | outcome
O=C(NC1=NCCS1)c1cccc(NC(=O)c2ccco2)c1 | – | – | – | inactive
CC(C)CN(CC(C)C)C(=O)COn1nnc2ccc(S(=O)(=O)N3CCOCC3)cc21 | – | 3.81 | – | inactive
Cn1c(=O)c(C(=O)NNC(=O)c2ccc(Br)cc2)c(O)c2ccccc21 | – | 12.5 | 16.4 µM (active) | –
COc1ccc(OC)c(NC(=O)CN(Cc2ccc(Cl)cc2)S(C)(=O)=O)c1 | -6.37% (inactive) | 1.52 | – | –
COc1ccc(C(=O)NCCCCNC(=O)c2ccc(OC)c(OC)c2)cc1OC | – | 11.4 | – | inactive
Cc1cc(-c2nc(C)c(C(=O)NNC(=O)NC(C)C)s2)no1 | 2.19% (inactive) | 5.79 | – | –
S=C(NCC1CCCO1)NC12CC3CC(CC(C3)C1)C2 (configuration not stated) | 1.37% (inactive) | 5.13 | – | –
Cc1ccc(O)c(NC(=O)CN(C)S(=O)(=O)c2ccc(Cl)cc2)c1 | -11.4% (inactive) | 2.51 | – | –
CC1CC(C)CN(C(=O)COC(=O)c2c[nH]c3ccccc23)C1 (configuration not stated) | – | -17 | 0.92 µM (active) | –
COc1ccc(C2CC(c3ccccc3)=NN2C(=O)COC(=O)c2cccnc2)cc1 (configuration not stated) | -12% (inactive) | -20.7 | – | –
CC(C)c1cc(C(=O)N2CCCC(C(=O)c3ccc4ccccc4c3)C2)on1 (configuration not stated) | – | – | – | inactive
Cc1ccc(C)c(N2CCN(C(=O)c3ccccc3Br)CC2)c1 | 20.8% (inactive) | 10.9 | – | –
O=C(c1cccc([N+](=O)[O-])c1)N1CCN(c2cccc(Cl)c2)CC1 | – | – | – | inactive
CCC1CCCCN1C(=O)CNCC1CCCO1 (configuration not stated) | 20.4% (inactive) | 14.6 | – | –
CC(C)C(NC(=O)c1ccco1)C(=O)NCc1ccc(C(=O)O)cc1 (configuration not stated) | – | -31.6 | 6.51 µM (active) | –
Cc1ccc(NS(=O)(=O)c2ccc(C(=O)OCC(=O)Nc3cc(C)on3)cc2)cc1 | -0.058% (inactive) | -18.1 | – | –
CCc1ccc(NS(=O)(=O)c2cccs2)cc1 | – | – | – | inactive
Cc1cccc(N2CCN(C(=O)CCCCCn3c(=S)[nH]c4ccc(N5CCOCC5)cc4c3=O)CC2)c1C | – | 1.42 | 20.6 µM (active) | –
CC1CN(C(=O)COC(=O)c2ccc(NC(=O)CC#N)cc2)CC(C)O1 (configuration not stated) | 1.66% (inactive) | -23.4 | – | –
CN(C)CC(=O)Nc1ccc2cn[nH]c2c1 | 0.452% (inactive) | -1.8 | – | –
COc1ccc(/C=N\Nc2ccccc2[N+](=O)[O-])c(C(=O)O)c1OC | 12.5% (inactive) | 2.19 | – | –
Cc1ccc(CCNC(=O)C2CCCN(S(=O)(=O)N3CC(C)CC(C)C3)C2)cc1 (configuration not stated) | -23.2% (inactive) | -24.2 | – | –
CC1(C)O[C@H]2CC(=O)OC[C@@]23C1CC(=O)[C@]1(C)C3CC[C@@]2(C)[C@H](c3ccoc3)OC(=O)[C@H]3O[C@]321 (some centres not stated) | – | – | – | inactive
COCCn1c(SCC(=O)Nc2ccc(F)cc2)nc2ccccc2c1=O | -11.7% (inactive) | 3.47 | – | –
CCCN(CC(=O)Nc1ccccc1OC)C(=O)CCC(=O)c1ccc(Cl)s1 | -3.74% (inactive) | -12.8 | – | –
O=C(CCN1C(=O)c2ccccc2C1=O)Nc1ccc(F)cc1F | 12.5% (inactive) | 5.85 | – | –

Compound | lipid storage change, negative = inhibition | cell number change [%] | Potency | outcome
COc1ccc(CCN2C(=O)/C(=C\c3ccco3)SC2=S)cc1OC | -6.07% (inactive) | -20.3 | – | –
O=C(CC1C(=O)NCCN1Cc1c(F)cccc1Cl)NCCCn1ccnc1 (configuration not stated) | 8.58% (inactive) | 8.35 | – | –
O=C(O)Cn1cc(C(=S)N2CCOCC2)c2ccccc21 | – | -0.629 | 23.1 µM (active) | –
O=c1cc2c(n[nH]1)CCCC2 | – | -2.03 | 0.58 µM (active) | –
COc1ccc(NC(=O)CCC(=O)N/N=C/c2cccnc2)cc1 | – | 1.18 | – | inactive
CC(NC(=O)NCCCC(=O)O)(C(F)(F)F)C(F)(F)F | – | -5.28 | 29.1 µM (active) | –
O=C(O)COc1ccc(/C=N/NC(=O)c2ccccc2Br)cc1 | -20% (inactive) | -13.2 | – | –
O=c1c(Cl)c(Cl)cnn1Cc1ccccc1Cl | – | -22.7 | 14.6 µM (active) | –
COc1ccc(OC)c(NC(=O)CCCNC(=O)Cn2cnc3sc(C)c(C)c3c2=O)c1 | – | 10.8 | 3.66 µM (active) | –
CCOc1ccccc1OCCCNCc1ccccc1 | 26.7% (inactive) | 2.07 | – | –
COc1ccc(NC(=O)c2cc(S(=O)(=O)N3CCCCC3)ccc2OC)cc1 | -28.8% (inactive) | -15.6 | – | –
O=C(C1=C(O)C(=O)N(CCN2CCOCC2)C1c1ccc([N+](=O)[O-])cc1)c1cccs1 (configuration not stated) | -23.9% (inactive) | 22.6 | – | –
CSc1ccccc1OCc1cc(C(=O)N(C)CC2COCCO2)no1 (configuration not stated) | -7.6% (inactive) | 5.77 | – | –
CCOc1ccccc1C(=O)Nc1ccc(S(=O)(=O)Nc2nccc(C)n2)cc1 | 0.0239% (inactive) | -4.06 | – | –
c1ccc(N2CCN(c3ncccn3)CC2)cc1 | -29.3% (inactive) | -7.61 | – | –
COc1ccccc1CCNC(=O)c1cc(-c2ccncc2)nc2ccc(Br)cc12 | -8.45% (inactive) | -14.5 | – | –
C[C@H](C(=O)O)c1cccc(C(=O)c2ccccc2)c1 | – | 5.73 | – | inactive
Fc1ccc(-c2ccc(/C=N/n3cnnc3)o2)cc1 | – | -15.7 | 10.3 µM (active) | –
CN1CCS/C1=C/C=C1\SC(=S)N(CC(=O)O)C1=O | 13.2% (inactive) | -4.93 | – | –
Cc1ccc(S(=O)(=O)CC2CSc3nc(N)cc(=O)n32)cc1 (configuration not stated) | -8.79% (inactive) | 2.18 | – | –
CNc1cccc2c1C(=O)c1ccccc1C2=O | – | -6.63 | 11.6 µM (active) | –
Cc1c([N+](=O)[O-])c([N+](=O)[O-])nn1CC(=O)NCCc1ccccc1 | -10.5% (inactive) | 2.95 | – | –
Cc1nc2c(sc3nc(N4CCOCC4)c4c(c32)CC(C)(C)OC4)c(-c2ccc(Cl)cc2)c1C(=O)O | – | -7.08 | 16.4 µM (active) | –
Nc1[nH]ncc1C(=O)Nc1cccc(C(F)(F)F)c1 | 13.4% (inactive) | -8.81 | – | –
COC(=O)c1ccc(NC(=O)CSc2nc(=O)n3cccc(C)c3n2)cc1 | 8.53% (inactive) | -5.09 | – | –
COc1ccc(/C=N/NC(=O)C(O)(c2ccccc2)c2ccccc2)cc1OC | 22.7% (inactive) | 3.71 | – | –

Compound | lipid storage change, negative = inhibition | cell number change [%] | Potency | outcome
COc1ccc(C=O)cc1Cn1ccnc1C | -6.92% (inactive) | -21.5 | – | –
CCOc1ccccc1NS(=O)(=O)c1ccc2c(c1)n(C)c(=O)c(=O)n2C | 0.5% (inactive) | -6.25 | – | –
COc1ccc(NS(=O)(=O)c2ccc(C)c(C(=O)O)c2)cc1 | – | -20.6 | 25.9 µM (active) | –
COc1ccc(CSc2nncn2C)cc1[N+](=O)[O-] | – | -11.4 | – | inactive
COc1ccccc1NS(=O)(=O)c1ccc(C(=O)NCC(c2ccccc2OC)N(C)C)cc1 (configuration not stated) | -24.9% (inactive) | 13 | – | –
O=C(N/N=C\c1cccnc1)C1c2ccccc2Oc2ccccc21 | 0.808% (inactive) | -0.813 | – | –
O=C1NC(N2CCOCC2)=N/C1=C/c1ccc2c(c1)OCO2 | 5.19% (inactive) | – | – | –
O=C(Cn1c(CSc2ccccc2)nc2ccccc21)Nc1ccccc1 | 2.53% (inactive) | – | – | –
Cc1cccc(C(=O)Nc2ccc(N3CCN(S(C)(=O)=O)CC3)cc2)c1 | – | 1.55 | – | inactive
CCC1CN(C(=O)N2CCC(C(=O)NCCc3ccccc3OC)CC2)c2ccccc2O1 (configuration not stated) | – | 13.3 | 6.51 µM (active) | –
COc1cccc(-c2cc(C(=O)Nc3ccc4c(c3)OCCO4)c3ccccc3n2)c1 | 26.5% (inactive) | – | – | –
COC(=O)c1cc(NS(=O)(=O)c2ccc(N3CCCCC3)c([N+](=O)[O-])c2)cc(C(=O)OC)c1 | -9.87% (inactive) | -2.76 | – | –
CCN(CC)C(=O)CSc1nnc(-c2ccco2)n1Cc1ccco1 | 13.9% (inactive) | -5.34 | – | –
CC(C)c1cc(C(=O)O)c2cnn(C(C)C)c2n1 | -12.7% (inactive) | -20.5 | – | –
O=C(Cc1csc(NC(=O)Nc2ccc(Cl)cc2)n1)NC1CCCC1 | – | – | – | inactive [at 0.0737 µM]
Cc1onc(-c2ccccc2)c1CNS(=O)(=O)c1cccc(Br)c1 | 8.41% (inactive) | 12 | – | –
COC(=O)C(C)n1nc(C)n(-c2ccc(C)cc2)c1=O (configuration not stated) | -18.3% (inactive) | -11.2 | – | –
NC(=O)c1nsc(C(=O)N(Cc2ccco2)C(C(=O)NCc2ccc(F)cc2)c2ccc(O)cc2)c1N (configuration not stated) | – | – | – | inactive
O=[N+]([O-])c1ccc2c(c1)c1ccccc1n2CCO | -5.42% (inactive) | 0.129 | – | –
CC(=O)C1=C(O)C(=O)N(CCc2c[nH]c3ccccc23)C1c1ccc(O)cc1 (configuration not stated) | -9.82% (inactive) | -2.81 | – | –
CC(NC(=O)c1ccc(S(=O)(=O)Nc2ccccc2)cc1)c1ccc(S(N)(=O)=O)cc1 (configuration not stated) | – | 2.41 | – | inactive
CCOC(=O)Nc1cc2c(C)cc(=O)oc2cc1C | 38.2% (inactive) | 12.9 | – | –
Cc1cc(OC(C)C(=O)NCC2CCC(C(=O)O)CC2)c2c(C)cc(=O)oc2c1 (configuration not stated) | -6.17% (inactive) | -0.291 | – | –
